Data from PubChem BioAssay (Tox21).
Unmarked numbers belong to inactive results. Records with an inconclusive call do not appear. Entries that show only a call come without a potency. The source made the active and inactive calls. Unless noted, calls follow the shape of the full dose curve.

Assays:
[1] = Nuclear factor erythroid 2-related factor 2/antioxidant responsive element (Nrf2/ARE) small molecule agonists: qHTS cell viability counter screen in human keratinocytes (AID 1919968; active = well fitted curve in the direction sought with a large enough effect in the repeat runs; an effect the other way counts as inactive or inconclusive; also: nearly all actives have a fitted effect of over 55% in size)
Outline: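 Cytotoxicity was multiplexed with the Nrf2/ARE luciferase assay in the same wells. Stably transfected HaCaT keratinocytes were treated with test compounds for 23 h at 37 C. Cell viability was then measured by CellTiter-Fluor fluorescence.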

[2] = molecular target: Gonadotropin-releasing hormone receptor (Homo sapiens) (UniProt P30968); test: Human gonadotropin-releasing hormone receptor (GnRHR) small molecule agonists, calcium flux assay in GnRHR-HEK293 cells (AID 1920063); also: nearly all actives have a fitted effect of over 35% in size
Outline: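 Agonist activity was measured as intracellular calcium flux in HEK293 cells engineered to stably express human GnRHR. After dye loading for 1 hour at 37 C, compounds in DMSO were added and fluorescence was followed for 3 minutes.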

[3] = molecular target: KiSS-1 receptor (Homo sapiens) (UniProt Q969F8); test: Human kisspeptin (KISS1R) small molecule agonists, calcium flux assay in KISS1R-HEK293 cells (AID 1920064; active = well fitted curve in the direction sought with a large enough effect in the repeat runs; an effect the other way counts as inactive or inconclusive)
Outline: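 Agonist activity is monitored as intracellular calcium rise in engineered HEK293 cells carrying human KISS1R. Cells are dye-loaded for 1 h at 37 C before compound addition, and fluorescence is recorded for 3 min.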

[4] = G protein-coupled receptor (GPCR) small molecule agonists, calcium flux assay: HEK293 wild type cell line counter screen (AID 1920065)
Outline: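 Seed cells, incubate 18 h (37 C, 5% CO2); add calcium dye, 1 h at 37 C; pin-transfer compounds, ATP control or DMSO; read fluorescence 480/540 nm each second for 3 min.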

[5] = p53 small molecule agonists, cell-based qHTS assay with rat liver microsomes (AID 1963578)
Outline: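 Agonist mode in p53RE-bla reporter cells, with compounds co-incubated 16 h at 37 C alongside 0.5 mg/mL rat liver microsomes and 0.5 mg/mL NADPH (final), followed by a 2 h LiveBLAzer detection step.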

[6] = p53 small molecule agonists, cell-based qHTS assay with human liver microsomes: qHTS cell viability counter screen (AID 1963579); also: nearly all actives have a fitted effect of over 45% in size
Outline: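 Metabolically activated exposure: compounds, human liver microsomes and NADPH (0.5 mg/mL final apiece) were added to p53RE-bla cells seeded 5 h earlier, left 16 h at 37 C, and then assessed for viability by CellTiter-Glo luminescence.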

[7] = p53 small molecule agonists, cell-based qHTS assay with rat liver microsomes: qHTS cell viability counter screen (AID 1963580); also: nearly all actives have a fitted effect of over 45% in size
Outline: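 Rat liver microsome (0.5 mg/mL final) and NADPH (0.5 mg/mL final) co-incubation with compounds for 16 h at 37 C on HCT-116 p53RE-bla cells; cytotoxicity taken from intracellular ATP luminescence.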

[8] = p53 small molecule agonists, cell-based qHTS assay: qHTS cell viability counter screen (AID 1963581); also: nearly all actives have a fitted effect of over 45% in size
Outline: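 Viability was counter-screened in parallel with the p53 agonist reporter by measuring intracellular ATP luminescence in the same HCT-116 p53RE-bla wells after 16 h compound treatment at 37 C.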

[9] = p53 small molecule agonists, cell-based qHTS assay (AID 1963582; active = well fitted activation curve with a large enough effect in the signal ratio in the repeat runs, not every such curve was filed as active; the % refers to the signal ratio)
Outline: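 Cells carrying a p53-responsive bla reporter are treated with test compounds for 16 h at 37 C; beta-lactamase activity is then detected with LiveBLAzer B/G FRET substrate after 2 h at room temperature.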

[10] = molecular target: 5-hydroxytryptamine receptor 2A (Homo sapiens) (UniProt P28223); test: 5-hydroxytryptamine receptor 2A (HTR2A) small molecule agonists, cell-based qHTS assay (AID 1963587); also: nearly all actives have a fitted effect of over 30% in size
Outline: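 Kinetic calcium-flux fluorescence (2 min, 1 sec intervals) after compound addition in agonist mode. HTR2A-CHO cells were cultured 18 h, then dye-loaded 1 h at 37 C.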

[11] = molecular target: Muscarinic acetylcholine receptor M1 (Homo sapiens) (UniProt P11229); test: Cholinergic receptor muscarinic 1 (CHRM1) small molecule antagonists, cell-based qHTS assay (AID 1963588); also: nearly all actives have a fitted effect of over 40% in size; also: potency is read from the fitted curve at half-maximal effect
Outline: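 Compounds were tested at 15 concentrations in three independent runs. Dye-loaded CHRM1-CHO cells were exposed 5 min at room temperature before stimulation by acetylcholine added at 50nM. Intracellular calcium was read kinetically on FDSS for 3 min.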

[12] = molecular target: Muscarinic acetylcholine receptor M1 (Homo sapiens) (UniProt P11229); test: Cholinergic receptor muscarinic 1 (CHRM1) small molecule agonists, cell-based qHTS assay (AID 1963589); also: nearly all actives have a fitted effect of over 35% in size
Outline: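 Cells were plated and incubated 18 h at 37 C/5% CO2, loaded with calcium dye for 1 h at 37 C, then treated with compounds in DMSO. Fluorescence was recorded kinetically at 1 sec intervals.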

[13] = cAMP Responsive Elements (CRE) small molecule agonists, cell-based qHTS assay (AID 1963590)
Outline: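 Cells carrying a CRE-driven beta-lactamase reporter (HEK 293T) are seeded, incubated overnight (18 h), and treated with test compounds for 3 h at 37 C; reporter activity is then detected with a FRET substrate after 2 h at room temperature.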

[14] = cAMP Responsive Elements (CRE) small molecule antagonists, cell-based qHTS assay (AID 1963591; active = well fitted inhibition curve with a large enough effect in the signal ratio in the repeat runs, not every such curve was filed as active; the % refers to the signal ratio)
Outline: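 Cells (CRE-bla HEK 293T, DMEM with 10% dialyzed FBS and 25 mM HEPES) are seeded and incubated 18 h. Compounds are added with NKH477 agonist at 0.25 uM final for 3 h, then FRET substrate for 2 h.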

[15] = molecular target: Beta-2 adrenergic receptor (Homo sapiens) (UniProt P07550); test: Adrenergic beta2 receptor (ADRB2) small molecule antagonists, cell-based qHTS assay (AID 1963592); also: series mostly up to about 92 µM; nearly all actives have a fitted effect of over 50% in size
Outline: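 Assay format: CHO-ADRB2 cells, 18-20hr seeding at 37C/5% CO2, then compound plus 1nM isoproterenol agonist mix for 0.5hr RT. Homogeneous time-resolved fluorescence cAMP detection after 1hr, expressed as 665/615 nm ratio.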

[16] = molecular target: Beta-2 adrenergic receptor (Homo sapiens) (UniProt P07550); test: Adrenergic beta2 receptor (ADRB2) small molecule agonists, cell-based qHTS assay (AID 1963593);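 also: CHO cells stably overexpressing human ADRB2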
Outline: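 CHO cells stably over-expressing ADRB2 were plated overnight at 37C, then dosed with compounds plus a stimulation mix containing 100uM IBMX and 25uM Ro-20-1724 for 0.5hr at room temperature. cAMP was measured by HTRF competition, 1hr.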

[17] = molecular target: D(2) dopamine receptor (Homo sapiens) (UniProt P14416); test: Dopamine D2 receptor (DRD2) small molecule agonists, cell-based qHTS assay (AID 1963594); also: nearly all actives have a fitted effect of over 35% in size
Outline: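 cAMP accumulation in DRD2-HEK293 cells measured by HTRF after 1 h detection; compounds added 10 min before NKH477 (200nM […]) forskolin-analogue stimulation, 30 min at room temperature, with Ro20-1724 present at 0.1 mM final.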

[18] = molecular target: D(2) dopamine receptor (Homo sapiens) (UniProt P14416); test: Dopamine D2 receptor (DRD2) small molecule antagonists, cell-based qHTS assay (AID 1963595; active = well fitted inhibition curve with a large enough effect in the signal ratio in the repeat runs, with a control signal flat; the % refers to the signal ratio)
Outline: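 Antagonist mode in DRD2-HEK293 cells: after compound addition with 0.1 mM Ro20-1724, cells received quinpirole (12 nM) and NKH477 (200 nM) for 30 min at room temperature; HTRF cAMP read after 1 h detection.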

[19] = molecular target: 5-hydroxytryptamine receptor 2A (Homo sapiens) (UniProt P28223); test: 5-hydroxytryptamine receptor 2A (HTR2A) small molecule antagonists, cell-based qHTS assay (AID 1963586); also: nearly all actives have a fitted effect of over 45% in size
Outline: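 CHO cells stably expressing human HTR2A were plated for 18 h at 37 C, then loaded with calcium dye for 1 h. Compounds were preincubated 5 min at room temperature before DOI (4 nM solution) was added. Kinetic fluorescence was read for 3 min.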

Sequence of Beta-2 adrenergic receptor (Homo sapiens) (P07550 whole entry, looked up): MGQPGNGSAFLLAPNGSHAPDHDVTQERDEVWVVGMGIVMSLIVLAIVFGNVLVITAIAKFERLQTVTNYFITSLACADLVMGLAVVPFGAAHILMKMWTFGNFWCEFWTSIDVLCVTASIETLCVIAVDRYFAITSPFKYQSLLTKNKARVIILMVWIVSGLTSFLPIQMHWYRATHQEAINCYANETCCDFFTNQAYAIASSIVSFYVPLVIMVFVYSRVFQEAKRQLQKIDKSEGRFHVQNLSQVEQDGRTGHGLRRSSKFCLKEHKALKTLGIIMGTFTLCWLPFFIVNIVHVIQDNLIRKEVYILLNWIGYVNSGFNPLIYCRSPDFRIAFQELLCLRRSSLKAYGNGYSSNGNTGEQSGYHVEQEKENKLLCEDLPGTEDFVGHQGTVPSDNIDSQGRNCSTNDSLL
Sequence of KiSS-1 receptor (Homo sapiens) (Q969F8 whole entry, looked up): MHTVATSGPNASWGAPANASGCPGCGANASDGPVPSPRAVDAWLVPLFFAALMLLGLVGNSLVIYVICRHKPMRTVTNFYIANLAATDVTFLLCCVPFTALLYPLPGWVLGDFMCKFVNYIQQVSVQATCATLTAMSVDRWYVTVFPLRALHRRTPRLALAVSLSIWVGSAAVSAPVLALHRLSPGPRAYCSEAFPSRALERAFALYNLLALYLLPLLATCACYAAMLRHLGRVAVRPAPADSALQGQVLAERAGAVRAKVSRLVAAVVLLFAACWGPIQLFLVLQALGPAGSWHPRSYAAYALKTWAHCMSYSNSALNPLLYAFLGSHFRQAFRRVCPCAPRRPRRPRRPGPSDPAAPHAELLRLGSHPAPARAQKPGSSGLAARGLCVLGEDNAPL
Sequence of Muscarinic acetylcholine receptor M1 (Homo sapiens) (P11229 whole entry, looked up): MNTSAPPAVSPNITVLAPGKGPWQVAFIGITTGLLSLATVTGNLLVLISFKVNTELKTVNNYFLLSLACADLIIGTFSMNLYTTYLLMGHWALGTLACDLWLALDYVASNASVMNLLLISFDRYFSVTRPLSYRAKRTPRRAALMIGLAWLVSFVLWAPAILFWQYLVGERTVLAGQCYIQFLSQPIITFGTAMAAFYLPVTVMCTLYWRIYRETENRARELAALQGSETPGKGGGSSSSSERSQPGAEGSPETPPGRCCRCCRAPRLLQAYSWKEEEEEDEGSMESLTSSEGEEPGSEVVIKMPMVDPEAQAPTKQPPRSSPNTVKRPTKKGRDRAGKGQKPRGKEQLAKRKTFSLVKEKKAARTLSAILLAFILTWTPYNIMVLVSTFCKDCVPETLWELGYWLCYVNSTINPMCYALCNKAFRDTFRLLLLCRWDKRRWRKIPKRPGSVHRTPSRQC
Sequence of 5-hydroxytryptamine receptor 2A (Homo sapiens) (P28223 whole entry, looked up): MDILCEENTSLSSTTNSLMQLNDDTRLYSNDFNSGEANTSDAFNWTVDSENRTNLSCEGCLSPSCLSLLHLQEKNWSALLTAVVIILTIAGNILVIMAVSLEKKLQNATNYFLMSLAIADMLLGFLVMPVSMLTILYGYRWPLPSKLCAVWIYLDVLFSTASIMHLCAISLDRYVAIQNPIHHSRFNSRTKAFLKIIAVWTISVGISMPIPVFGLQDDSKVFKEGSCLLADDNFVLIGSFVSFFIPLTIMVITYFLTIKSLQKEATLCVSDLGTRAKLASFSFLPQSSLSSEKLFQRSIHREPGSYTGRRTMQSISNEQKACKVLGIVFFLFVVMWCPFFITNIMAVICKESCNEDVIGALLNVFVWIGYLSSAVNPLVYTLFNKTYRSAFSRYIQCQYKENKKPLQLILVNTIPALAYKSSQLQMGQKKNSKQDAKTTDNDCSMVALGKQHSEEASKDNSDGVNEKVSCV
Sequence of Gonadotropin-releasing hormone receptor (Homo sapiens) (P30968 whole entry, looked up): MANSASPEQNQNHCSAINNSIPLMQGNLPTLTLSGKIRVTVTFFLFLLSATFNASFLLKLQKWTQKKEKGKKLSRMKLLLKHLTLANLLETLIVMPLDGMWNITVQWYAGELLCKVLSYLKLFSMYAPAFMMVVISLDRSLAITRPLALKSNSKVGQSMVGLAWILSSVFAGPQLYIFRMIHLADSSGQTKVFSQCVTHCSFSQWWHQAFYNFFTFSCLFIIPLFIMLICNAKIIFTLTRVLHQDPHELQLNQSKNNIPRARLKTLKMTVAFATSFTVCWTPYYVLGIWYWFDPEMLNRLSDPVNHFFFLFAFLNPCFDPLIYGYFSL
Sequence of D(2) dopamine receptor (Homo sapiens) (P14416 whole entry, looked up): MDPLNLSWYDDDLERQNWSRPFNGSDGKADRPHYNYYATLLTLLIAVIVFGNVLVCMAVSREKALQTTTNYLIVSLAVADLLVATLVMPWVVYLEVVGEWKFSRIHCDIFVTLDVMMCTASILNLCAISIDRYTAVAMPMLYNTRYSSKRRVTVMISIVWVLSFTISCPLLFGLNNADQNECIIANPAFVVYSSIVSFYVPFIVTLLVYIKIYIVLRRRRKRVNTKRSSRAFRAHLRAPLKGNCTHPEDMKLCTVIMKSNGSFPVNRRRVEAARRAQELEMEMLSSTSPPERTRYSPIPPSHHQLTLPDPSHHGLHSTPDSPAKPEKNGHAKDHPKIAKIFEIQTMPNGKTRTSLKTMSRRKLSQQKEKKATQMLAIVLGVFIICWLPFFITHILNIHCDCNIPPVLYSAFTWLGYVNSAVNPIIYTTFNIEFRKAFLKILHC

SMILES	Potency [1]	Potency [2]	Potency [3]	Potency [4]	Potency [5]	Potency [6]	Potency [7]	Potency [8]	Potency [9]	Potency [10]	Potency [11]	Potency [12]	Potency [13]	Potency [14]	Potency [15]	Potency [16]	Potency [17]	Potency [18]	Potency [19]
O=CCCl	inactive	inactive	inactive	inactive	inactive	inactive	inactive	inactive	inactive	inactive	inactive	inactive	inactive	inactive	inactive	inactive	inactive	inactive	–
C=CC(=C)C	inactive	inactive	inactive	inactive	inactive	inactive	inactive	inactive	inactive	inactive	inactive	–	inactive	inactive	inactive	–	inactive	inactive	inactive
Cc1cc(C)c(C2=C(OC(=O)CC(C)(C)C)C3(CCCC3)OC2=O)c(C)c1	inactive	inactive	inactive	inactive	–	inactive	inactive	inactive	–	inactive	inactive	inactive	inactive	inactive	inactive	inactive	inactive	inactive	inactive
CN1CCC(O)(c2ccc(F)cc2)C(C(=O)c2ccc(F)cc2)C1 (stereo not drawn)	inactive	inactive	inactive	inactive	inactive	inactive	–	inactive	inactive	inactive	–	inactive	inactive	inactive	inactive	–	inactive	inactive	inactive
[C-]1=CC=CC1.[Cl][Zr+2][Cl].c1cc[cH-]c1	inactive	inactive	inactive	inactive	–	inactive	inactive	inactive	–	inactive	–	inactive	inactive	inactive	inactive	–	inactive	inactive	inactive
[Cl-].[Cl-].[Sn+2]	inactive	inactive	inactive	inactive	–	inactive	inactive	inactive	–	inactive	inactive	inactive	inactive	inactive	inactive	–	inactive	inactive	inactive
C#CCC1=C(C)C(OC(=O)C2C(C=C(C)C)C2(C)C)CC1=O (stereo not drawn)	inactive	inactive	inactive	inactive	–	inactive	inactive	inactive	–	inactive	11.8 µM (active)	–	–	–	inactive	–	inactive	–	inactive
CCCCNP(N)(N)=S	inactive	inactive	inactive	inactive	inactive	inactive	inactive	inactive	inactive	–	inactive	inactive	inactive	inactive	inactive	–	inactive	inactive	inactive
